The record followed here is publication PMC7862700, “An all-to-all approach to the identification of sequence-specific readers for epigenetic DNA modifications on cytosine”.

Holding throughout (assay): DAPPL (digital affinity profiling via proximity ligation, sequencing); 10 mM Tris-HCl pH 7.5, 50 mM NaCl, 1 mM DTT, 4% glycerol, room temperature, 30 min; GST-TFs on glutathione beads, 16-mer random dsDNA library, 0.1% formaldehyde crosslink after washing; high values mean tight binding
Holding throughout (conditions): protein: recombinant; tags: N-terminal GST; dsDNA, one strand shown

One experiment deals with T1, FLI1 (Homo sapiens, UniProt Q01543 1-452).
T1 sequence: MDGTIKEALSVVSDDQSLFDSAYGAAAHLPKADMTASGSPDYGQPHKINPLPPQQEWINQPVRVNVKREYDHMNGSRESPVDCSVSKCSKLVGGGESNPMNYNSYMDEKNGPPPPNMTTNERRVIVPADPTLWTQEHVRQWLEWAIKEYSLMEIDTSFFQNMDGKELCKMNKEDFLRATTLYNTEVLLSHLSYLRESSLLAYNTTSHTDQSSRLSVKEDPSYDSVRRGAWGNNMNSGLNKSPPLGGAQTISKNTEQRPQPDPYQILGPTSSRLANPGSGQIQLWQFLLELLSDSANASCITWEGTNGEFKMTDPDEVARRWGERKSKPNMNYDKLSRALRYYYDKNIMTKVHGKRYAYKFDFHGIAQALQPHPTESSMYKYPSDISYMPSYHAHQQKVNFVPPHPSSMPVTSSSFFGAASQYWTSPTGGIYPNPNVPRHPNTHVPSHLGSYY
Put shortly: (§1)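 Sequencing on an Illumina NextSeq500 followed washing, crosslinking with 0.1% formaldehyde, proximity ligation (BsaI/T4 ligase, 1 h, 37 °C) and PCR amplification of pools that had been incubated for 30 min at room temperature with 200 nmole of a random double-stranded 16-mer DNA library in Tris/NaCl/DTT/glycerol buffer. Each pool held DNA-barcoded human transcription factors, expressed in yeast as GST fusions and captured on glutathione beads, plus a tag-only sample. Binding signal is a hexamer's read frequency for a factor divided by its frequency in the tag-only sample.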

The next experiment has as its target T2, ELK1 (Homo sapiens, UniProt P19419 1-428).
T2 sequence: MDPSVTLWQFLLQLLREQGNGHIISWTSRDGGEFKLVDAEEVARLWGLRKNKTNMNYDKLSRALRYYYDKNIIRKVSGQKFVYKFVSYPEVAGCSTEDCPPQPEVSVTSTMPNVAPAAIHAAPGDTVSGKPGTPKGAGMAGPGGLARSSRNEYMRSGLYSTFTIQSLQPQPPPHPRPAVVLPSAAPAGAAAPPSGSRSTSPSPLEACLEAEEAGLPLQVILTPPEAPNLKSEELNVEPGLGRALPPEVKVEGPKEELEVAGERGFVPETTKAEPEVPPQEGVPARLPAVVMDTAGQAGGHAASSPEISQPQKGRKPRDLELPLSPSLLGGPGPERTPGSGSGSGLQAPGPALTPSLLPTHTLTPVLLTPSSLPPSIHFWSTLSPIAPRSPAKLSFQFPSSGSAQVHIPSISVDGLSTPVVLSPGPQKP
Put shortly:
as §1

The target of a further experiment is T3, GABPA (Homo sapiens, UniProt Q06546 1-454).
T3 sequence: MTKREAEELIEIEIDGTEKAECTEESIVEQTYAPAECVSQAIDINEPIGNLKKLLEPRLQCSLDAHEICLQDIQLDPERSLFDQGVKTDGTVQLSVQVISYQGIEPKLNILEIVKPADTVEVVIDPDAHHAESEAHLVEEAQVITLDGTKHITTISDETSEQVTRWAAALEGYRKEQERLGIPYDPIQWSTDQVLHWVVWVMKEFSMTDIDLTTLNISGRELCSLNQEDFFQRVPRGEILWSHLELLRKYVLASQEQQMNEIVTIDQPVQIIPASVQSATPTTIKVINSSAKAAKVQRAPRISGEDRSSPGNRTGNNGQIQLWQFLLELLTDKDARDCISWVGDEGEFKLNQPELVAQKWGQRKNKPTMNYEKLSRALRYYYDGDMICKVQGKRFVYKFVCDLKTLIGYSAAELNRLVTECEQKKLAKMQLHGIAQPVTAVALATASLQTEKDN
Put shortly:
as §1

Another experiment has as its target T4, ERG (Homo sapiens, UniProt P11308 1-479).
T4 sequence: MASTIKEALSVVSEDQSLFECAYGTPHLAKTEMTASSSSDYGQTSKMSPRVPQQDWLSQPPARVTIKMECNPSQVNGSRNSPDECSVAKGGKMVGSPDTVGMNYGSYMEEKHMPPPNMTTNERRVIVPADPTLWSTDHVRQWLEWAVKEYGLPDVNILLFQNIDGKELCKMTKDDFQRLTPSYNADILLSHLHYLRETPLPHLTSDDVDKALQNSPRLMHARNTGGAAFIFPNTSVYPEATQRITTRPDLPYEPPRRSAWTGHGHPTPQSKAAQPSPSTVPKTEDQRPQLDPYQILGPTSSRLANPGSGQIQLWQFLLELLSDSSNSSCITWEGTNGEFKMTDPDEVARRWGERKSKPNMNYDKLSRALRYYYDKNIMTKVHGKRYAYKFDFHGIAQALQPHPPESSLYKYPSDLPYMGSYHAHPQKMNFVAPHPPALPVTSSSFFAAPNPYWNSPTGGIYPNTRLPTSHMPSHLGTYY
In outline: as §1

For the next experiment, the target named is ELF1 (Homo sapiens, UniProt P32519 1-619). Put shortly: as §1
Chain of ELF1 (P32519 whole entry): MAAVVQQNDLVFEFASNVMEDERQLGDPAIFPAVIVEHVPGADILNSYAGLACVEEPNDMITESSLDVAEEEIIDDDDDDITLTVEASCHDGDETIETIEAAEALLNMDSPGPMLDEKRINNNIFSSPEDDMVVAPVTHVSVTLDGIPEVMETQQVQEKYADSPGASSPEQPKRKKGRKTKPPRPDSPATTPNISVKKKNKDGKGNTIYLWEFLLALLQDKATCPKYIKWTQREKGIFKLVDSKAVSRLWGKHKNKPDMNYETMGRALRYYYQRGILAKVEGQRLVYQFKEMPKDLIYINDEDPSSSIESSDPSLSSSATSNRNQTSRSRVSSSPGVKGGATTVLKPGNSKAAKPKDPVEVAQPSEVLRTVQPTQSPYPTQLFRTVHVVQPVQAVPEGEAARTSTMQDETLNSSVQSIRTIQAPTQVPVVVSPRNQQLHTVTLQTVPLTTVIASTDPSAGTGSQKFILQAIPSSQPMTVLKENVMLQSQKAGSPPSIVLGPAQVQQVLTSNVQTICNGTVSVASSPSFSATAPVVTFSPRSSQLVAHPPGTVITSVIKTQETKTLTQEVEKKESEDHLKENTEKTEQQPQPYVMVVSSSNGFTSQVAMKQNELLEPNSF
The next experiment has as its target T5, EHF (Homo sapiens, UniProt Q9NZC4 1-300).
T5 sequence: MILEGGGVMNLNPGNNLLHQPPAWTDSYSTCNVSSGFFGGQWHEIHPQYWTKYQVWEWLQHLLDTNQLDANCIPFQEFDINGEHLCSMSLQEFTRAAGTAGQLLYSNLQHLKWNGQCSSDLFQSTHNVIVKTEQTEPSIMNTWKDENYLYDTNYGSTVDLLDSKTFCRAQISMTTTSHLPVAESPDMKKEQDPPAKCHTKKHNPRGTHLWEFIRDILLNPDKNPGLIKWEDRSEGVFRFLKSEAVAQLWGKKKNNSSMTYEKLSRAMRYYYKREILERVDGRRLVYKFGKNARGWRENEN
Put shortly: as §1

Another experiment has as its target SPI1 (Homo sapiens, UniProt P17947 1-270). Put shortly:
as §1

In a further experiment the target is SPIB (Homo sapiens, UniProt Q01892 1-262). In outline:
as §1

For a further experiment, the target named is T6, ELK3 (Homo sapiens, UniProt P41970 1-407).
T6 sequence: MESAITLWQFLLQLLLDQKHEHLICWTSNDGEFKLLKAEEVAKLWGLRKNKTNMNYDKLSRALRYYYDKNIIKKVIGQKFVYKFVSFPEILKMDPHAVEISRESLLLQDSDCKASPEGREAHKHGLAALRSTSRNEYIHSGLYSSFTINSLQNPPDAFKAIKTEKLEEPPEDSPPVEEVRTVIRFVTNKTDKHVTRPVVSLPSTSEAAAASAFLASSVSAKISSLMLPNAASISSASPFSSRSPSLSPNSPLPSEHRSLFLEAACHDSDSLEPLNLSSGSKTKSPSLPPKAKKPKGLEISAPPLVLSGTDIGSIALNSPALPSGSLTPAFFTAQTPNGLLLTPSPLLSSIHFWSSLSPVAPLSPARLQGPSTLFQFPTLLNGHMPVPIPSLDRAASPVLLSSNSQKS
Put shortly:
as §1

The target in a further experiment is T7, FEV (Homo sapiens, UniProt Q99581 1-238).
T7 sequence: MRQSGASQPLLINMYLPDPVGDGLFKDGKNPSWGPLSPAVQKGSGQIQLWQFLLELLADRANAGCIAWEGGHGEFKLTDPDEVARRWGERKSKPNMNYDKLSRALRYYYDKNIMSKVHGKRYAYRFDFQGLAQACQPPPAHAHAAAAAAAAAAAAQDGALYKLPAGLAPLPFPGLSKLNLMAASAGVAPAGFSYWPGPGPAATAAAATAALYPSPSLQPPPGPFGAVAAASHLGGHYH
Put shortly: as §1

A further experiment has as its target ETV5 (Homo sapiens, UniProt P41161 1-510). In outline:
as §1

The target in another experiment is T8, SPIC (Homo sapiens, UniProt Q8N5J4 1-248).
T8 sequence: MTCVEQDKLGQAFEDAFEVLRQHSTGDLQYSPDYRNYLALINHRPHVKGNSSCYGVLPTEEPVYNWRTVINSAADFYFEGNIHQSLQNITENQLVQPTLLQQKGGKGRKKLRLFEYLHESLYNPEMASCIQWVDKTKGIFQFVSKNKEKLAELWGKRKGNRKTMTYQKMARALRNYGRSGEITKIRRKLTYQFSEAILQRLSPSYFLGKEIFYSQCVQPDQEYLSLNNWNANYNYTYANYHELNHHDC
Put shortly:
as §1

Another experiment addresses ELF4 (Homo sapiens, UniProt Q99607 1-663). In outline: as §1
The target in a further experiment is ETV1 (Homo sapiens, UniProt P50549 1-477). In outline:
as §1

The target of another experiment is T9, ERF (Homo sapiens, UniProt P50548 1-548).
T9 sequence: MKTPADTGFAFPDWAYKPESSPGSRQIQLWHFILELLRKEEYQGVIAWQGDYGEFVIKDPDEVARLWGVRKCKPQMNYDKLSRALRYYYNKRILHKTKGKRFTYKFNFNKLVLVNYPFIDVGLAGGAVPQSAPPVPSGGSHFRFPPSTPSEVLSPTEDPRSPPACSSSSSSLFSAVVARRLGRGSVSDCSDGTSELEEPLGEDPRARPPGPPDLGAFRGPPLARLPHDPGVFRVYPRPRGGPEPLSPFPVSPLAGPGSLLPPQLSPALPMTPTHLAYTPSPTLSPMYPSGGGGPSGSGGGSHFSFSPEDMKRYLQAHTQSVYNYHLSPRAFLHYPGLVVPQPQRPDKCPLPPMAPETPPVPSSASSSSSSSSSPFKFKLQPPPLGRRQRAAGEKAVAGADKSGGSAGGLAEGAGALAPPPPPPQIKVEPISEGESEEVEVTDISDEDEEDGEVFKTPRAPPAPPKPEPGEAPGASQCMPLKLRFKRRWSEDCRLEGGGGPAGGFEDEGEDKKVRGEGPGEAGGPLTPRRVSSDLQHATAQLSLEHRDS
In outline:
as §1

In the next experiment the target is T10, ETV3L (Homo sapiens, UniProt Q6ZN32 1-361).
T10 sequence: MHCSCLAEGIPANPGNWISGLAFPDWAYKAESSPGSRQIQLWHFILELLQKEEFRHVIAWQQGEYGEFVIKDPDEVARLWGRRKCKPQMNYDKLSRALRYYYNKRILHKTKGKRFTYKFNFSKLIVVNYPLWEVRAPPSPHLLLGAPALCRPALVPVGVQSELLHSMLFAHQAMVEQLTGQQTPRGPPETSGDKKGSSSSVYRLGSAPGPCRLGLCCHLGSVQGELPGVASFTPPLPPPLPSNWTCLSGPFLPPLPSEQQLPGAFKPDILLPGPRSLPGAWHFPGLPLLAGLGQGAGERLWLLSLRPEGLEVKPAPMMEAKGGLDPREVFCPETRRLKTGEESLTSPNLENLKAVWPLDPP
In outline: as §1

In a further experiment the target is T11, ETS2 (Homo sapiens, UniProt P15036 1-469).
T11 sequence: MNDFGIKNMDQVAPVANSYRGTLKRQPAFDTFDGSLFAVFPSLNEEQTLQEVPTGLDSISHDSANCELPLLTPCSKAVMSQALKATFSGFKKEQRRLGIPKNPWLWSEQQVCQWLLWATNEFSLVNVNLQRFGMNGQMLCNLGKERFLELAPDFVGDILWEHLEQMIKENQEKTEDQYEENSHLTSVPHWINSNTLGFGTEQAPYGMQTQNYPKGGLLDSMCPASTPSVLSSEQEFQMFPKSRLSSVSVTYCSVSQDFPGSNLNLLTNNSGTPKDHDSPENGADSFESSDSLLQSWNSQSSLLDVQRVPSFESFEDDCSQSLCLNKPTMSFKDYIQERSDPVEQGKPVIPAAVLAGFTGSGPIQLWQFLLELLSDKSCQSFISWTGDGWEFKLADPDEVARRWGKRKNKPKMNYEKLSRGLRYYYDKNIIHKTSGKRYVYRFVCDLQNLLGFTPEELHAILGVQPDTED
In outline: as §1

The target in a further experiment is T12, ELF5 (Homo sapiens, UniProt Q9UKW6-2 1-255).
T12 sequence: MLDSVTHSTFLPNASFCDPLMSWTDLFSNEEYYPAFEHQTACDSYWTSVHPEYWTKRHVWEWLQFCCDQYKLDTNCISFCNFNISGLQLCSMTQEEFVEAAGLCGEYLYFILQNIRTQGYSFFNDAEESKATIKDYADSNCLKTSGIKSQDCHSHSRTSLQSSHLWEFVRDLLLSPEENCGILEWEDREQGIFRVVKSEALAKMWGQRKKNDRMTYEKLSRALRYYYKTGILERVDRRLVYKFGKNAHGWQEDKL
In outline:
as §1

Another experiment addresses T13, ETV3 (Homo sapiens, UniProt P41162-2 1-143).
T13 sequence: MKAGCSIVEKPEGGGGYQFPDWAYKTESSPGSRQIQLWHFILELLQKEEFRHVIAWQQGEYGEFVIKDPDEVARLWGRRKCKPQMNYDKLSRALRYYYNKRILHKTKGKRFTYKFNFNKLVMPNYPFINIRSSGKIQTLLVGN
Put shortly:
as §1

The next experiment deals with ETV6 (Homo sapiens, UniProt P41212 1-452). In outline: as §1
Chain of ETV6 (P41212 whole entry): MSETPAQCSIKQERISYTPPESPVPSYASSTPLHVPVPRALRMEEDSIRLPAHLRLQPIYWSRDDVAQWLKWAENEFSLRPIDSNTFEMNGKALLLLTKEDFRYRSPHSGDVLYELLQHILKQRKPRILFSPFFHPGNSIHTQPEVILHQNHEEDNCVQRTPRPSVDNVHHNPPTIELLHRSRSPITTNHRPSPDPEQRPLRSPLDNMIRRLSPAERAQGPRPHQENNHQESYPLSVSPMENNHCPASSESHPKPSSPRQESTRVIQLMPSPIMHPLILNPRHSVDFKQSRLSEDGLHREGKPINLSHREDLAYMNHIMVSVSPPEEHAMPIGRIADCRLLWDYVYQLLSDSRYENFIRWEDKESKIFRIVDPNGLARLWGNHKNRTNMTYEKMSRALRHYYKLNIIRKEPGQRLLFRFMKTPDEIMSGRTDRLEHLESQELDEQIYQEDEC

Chain of SPIB (Q01892 whole entry): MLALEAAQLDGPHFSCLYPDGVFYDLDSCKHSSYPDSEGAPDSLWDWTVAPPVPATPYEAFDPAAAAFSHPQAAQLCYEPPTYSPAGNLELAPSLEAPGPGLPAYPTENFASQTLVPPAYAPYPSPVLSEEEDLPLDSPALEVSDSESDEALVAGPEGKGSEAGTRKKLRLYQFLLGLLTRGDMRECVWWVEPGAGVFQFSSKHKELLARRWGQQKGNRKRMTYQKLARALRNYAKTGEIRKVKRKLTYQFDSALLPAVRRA
Chain of ETV5 (P41161 whole entry): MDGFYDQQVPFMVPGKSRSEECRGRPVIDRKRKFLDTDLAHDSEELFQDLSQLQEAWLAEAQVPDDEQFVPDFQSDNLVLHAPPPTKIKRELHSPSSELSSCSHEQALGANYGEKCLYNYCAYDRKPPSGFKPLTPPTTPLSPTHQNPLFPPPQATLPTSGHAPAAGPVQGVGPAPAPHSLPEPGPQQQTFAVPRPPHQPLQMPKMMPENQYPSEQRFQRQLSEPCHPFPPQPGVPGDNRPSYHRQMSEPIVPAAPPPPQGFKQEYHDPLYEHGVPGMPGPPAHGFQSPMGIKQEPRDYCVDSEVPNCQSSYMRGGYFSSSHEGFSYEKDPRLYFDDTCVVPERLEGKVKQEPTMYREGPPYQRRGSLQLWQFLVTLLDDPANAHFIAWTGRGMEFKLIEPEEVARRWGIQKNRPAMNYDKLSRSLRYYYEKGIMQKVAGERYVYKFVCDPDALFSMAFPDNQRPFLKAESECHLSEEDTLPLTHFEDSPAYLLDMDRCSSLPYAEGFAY
Chain of ELF4 (Q99607 whole entry): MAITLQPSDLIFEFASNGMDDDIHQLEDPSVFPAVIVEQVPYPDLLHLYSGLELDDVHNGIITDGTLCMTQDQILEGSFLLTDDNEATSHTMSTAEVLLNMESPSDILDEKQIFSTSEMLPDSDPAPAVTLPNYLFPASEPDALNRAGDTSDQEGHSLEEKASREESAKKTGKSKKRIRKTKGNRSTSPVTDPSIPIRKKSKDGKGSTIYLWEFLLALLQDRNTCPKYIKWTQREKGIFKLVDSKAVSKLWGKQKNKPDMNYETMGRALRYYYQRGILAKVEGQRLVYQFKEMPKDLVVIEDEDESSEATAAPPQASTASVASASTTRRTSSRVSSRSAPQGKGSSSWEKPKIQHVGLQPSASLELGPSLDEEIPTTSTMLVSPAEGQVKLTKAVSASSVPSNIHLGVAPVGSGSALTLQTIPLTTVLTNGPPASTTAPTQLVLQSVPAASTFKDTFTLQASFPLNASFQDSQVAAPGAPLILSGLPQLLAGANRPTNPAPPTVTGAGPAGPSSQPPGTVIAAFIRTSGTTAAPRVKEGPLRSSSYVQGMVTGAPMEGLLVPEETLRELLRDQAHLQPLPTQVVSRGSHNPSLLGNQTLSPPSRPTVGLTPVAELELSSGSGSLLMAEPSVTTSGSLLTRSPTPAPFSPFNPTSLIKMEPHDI
Chain of ETV1 (P50549 whole entry): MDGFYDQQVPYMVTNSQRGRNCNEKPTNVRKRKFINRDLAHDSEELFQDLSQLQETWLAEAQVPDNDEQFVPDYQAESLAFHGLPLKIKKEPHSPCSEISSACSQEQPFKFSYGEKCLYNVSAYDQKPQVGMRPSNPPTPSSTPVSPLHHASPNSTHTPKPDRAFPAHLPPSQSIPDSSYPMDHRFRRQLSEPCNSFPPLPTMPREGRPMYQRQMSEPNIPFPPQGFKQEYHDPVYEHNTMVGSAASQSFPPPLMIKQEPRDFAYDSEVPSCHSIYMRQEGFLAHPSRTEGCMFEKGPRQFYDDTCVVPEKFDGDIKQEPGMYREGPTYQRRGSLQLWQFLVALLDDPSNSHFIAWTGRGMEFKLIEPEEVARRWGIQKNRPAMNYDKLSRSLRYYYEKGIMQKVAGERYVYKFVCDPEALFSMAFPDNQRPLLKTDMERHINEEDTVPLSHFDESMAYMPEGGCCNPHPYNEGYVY

Take ACGTTG: the binding signal with FLI1 was 1.14 fold enrichment (6-mer frequency, TF over GST control); with ELK1 it was 1.11 fold enrichment (6-mer frequency, TF over GST control); with GABPA, 1.05 fold enrichment (6-mer frequency, TF over GST control); with ERG, 1.05 fold enrichment (6-mer frequency, TF over GST control); in the experiment with ELF1, 1.03 fold enrichment (6-mer frequency, TF over GST control); in the experiment with EHF, 1.07 fold enrichment (6-mer frequency, TF over GST control). The binding signal was 1.08 fold enrichment (6-mer frequency, TF over GST control) in the experiment with SPI1; 1.02 fold enrichment (6-mer frequency, TF over GST control) in the experiment with SPIB; 1.01 fold enrichment (6-mer frequency, TF over GST control) in the experiment with ELK3; 1.07 fold enrichment (6-mer frequency, TF over GST control) with FEV; 1.03 fold enrichment (6-mer frequency, TF over GST control) with ETV5; 1.28 fold enrichment (6-mer frequency, TF over GST control) in the experiment with SPIC. Further, the binding signal with ELF4 was 1.13 fold enrichment (6-mer frequency, TF over GST control); with ETV1, 1.06 fold enrichment (6-mer frequency, TF over GST control); with ERF, 1.07 fold enrichment (6-mer frequency, TF over GST control); with ETV3L it was 1.08 fold enrichment (6-mer frequency, TF over GST control); in the experiment with ETS2, 1.07 fold enrichment (6-mer frequency, TF over GST control); with ELF5, 1.02 fold enrichment (6-mer frequency, TF over GST control). In addition, the binding signal with ETV3 was 1.11 fold enrichment (6-mer frequency, TF over GST control); with ETV6 it was 1.11 fold enrichment (6-mer frequency, TF over GST control).
